Source: PubChem BioAssay (NCI)
Compounds without any hit were thinned out: in the full panel of roughly 83,000, 20% have a hit.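 Values shown are percent growth following 48 h exposure of cells in 96-well plates to a single concentration of compound; below 10 was considered active.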 Unmarked numbers belong to inactive results. Activity calls are given as the source filed them.

Assays:
Assay in all cases: NCI-60 one-dose screen, 48 h (100 = growth as untreated, 0 = no growth, -100 = all killed)
Details in all cases: 10 µM unless noted
T-47D breast = system: T-47D breast
BT-549 breast = system: BT-549 breast
MDA-MB-435 melanoma = system: MDA-MB-435 melanoma
SW-620 colon = system: SW-620 colon
MCF7 breast = system: MCF7 breast
HCT-116 colon = system: HCT-116 colon
HCC-2998 colon = system: HCC-2998 colon
KM12 colon = system: KM12 colon

Row | SMILES | growth (T-47D breast) | growth (BT-549 breast) | growth (MDA-MB-435 melanoma) | growth (SW-620 colon) | growth (MCF7 breast) | growth (HCT-116 colon) | growth (HCC-2998 colon) | growth (KM12 colon)
1 | CCOC(=O)/C=C1/SC(=Nc2ccc(C#N)cc2)N(Cc2ccco2)C1=O | 12.1% | 44.8% | 50.5% | 12% | 12.6% | -61.6% (active) | 64.7% | 60.9%
2 | O=c1[nH]cc(Nc2cc(Cl)c3nonc3c2[N+](=O)[O-])c(=O)[nH]1 | 101% | 114% | -41.2% (active) | 89.8% | 109% | 99.1% | 90.6% | 109%
3 | O=C(COc1ccc(/C=C2\Oc3ccc4ccccc4c3C2=O)cc1)c1ccc(Cl)cc1 | 79.4% | 24.7% | 101% | 103% | 58.5% | 96.7% | 134% | 99.5%
4 | O=C(/C=C/c1ccc(C(F)(F)F)cc1)c1ccc(Nc2nc(NCCO)nc(NCCO)n2)cc1 | 37.2% | 21.3% | 92.8% | 1.28% (active) | 13.1% | -25.4% (active) | 97.4% | 19%
5 | COc1ccc(C2=NN(C(N)=S)C(c3ccc4c(c3)OCO4)C2)cc1 (configuration not stated) | 36.7% | -2.03% (active) | 3.04% (active) | 1.46% (active) | 10.5% | 1.71% (active) | -24.7% (active) | 2.57% (active)
6 | N#Cc1c(-c2ccccc2)cc(-c2ccccc2)n(CCCCCCC(=O)O)c1=O | 91.1% | 101% | 102% | 103% | 67.9% | 98.5% | 111% | 98.9%
7 | c1ccc(N2c3nc4ccccc4cc3Sc3cc4ccccc4nc32)nc1 | 82.6% | 93.2% | 115% | 90.8% | 74% | 98.5% | 113% | –
8 | CC(=O)N1N=C(c2ccc3c(c2)OCO3)CC1c1c(C)nn(-c2ccccc2)c1N(C)Cc1ccccc1 (configuration not stated) | 58.6% | 85.2% | 90.7% | 85.9% | 66.1% | 57.3% | 97.2% | 83.6%
9 | COc1cc(/C=C/C(=O)CC(=O)/C=C/c2ccc(OC(=O)C3C4CC5CC(C4)CC3C5)c(OC)c2)ccc1OC(=O)C1C2CC3CC(C2)CC1C3 (configuration not stated) | 99.4% | 108% | 112% | 113% | 110% | 93% | 98.8% | 107%
10 | CN(C)c1ccc(-n2nc3ccccc3n2)cc1 | 78.4% | 91.6% | 100% | 95.9% | 89.9% | 77% | 75.3% | 108%
11 | NS(=O)(=O)c1cc2c(cc1Cl)NC=NS2(=O)=O | 97.7% | 95.9% | 102% | 111% | 96.9% | 98% | 93.4% | 106%
12 | Cc1n(Cc2ccc3ccccc3c2)cc[n+]1Cc1ccc2ccccc2c1 | 0.847% (active) | -13.6% (active) | -14.6% (active) | 18.7% | 7.52% (active) | 6.14% (active) | 7.45% (active) | -9.94% (active)
13 | Cc1ccc(-c2c3c(N)nc(-c4ccncc4)nc3nc3c2c(C)nn3-c2ccccc2)cc1 | 35.6% | 59.4% | 31.4% | 39.5% | 1.86% (active) | 12.7% | 99.8% | 74.7%
14 | COc1cc(-c2nc3nc4sc(C)c(C)c4c(=O)n3[nH]2)cc(OC)c1OC | 57% | 77.8% | 7.6% (active) | 79.1% | 35.7% | 75.9% | 94.2% | 76.6%
15 | COc1cccc(N2CCN(CC(=O)N3CCN(c4nnc(-c5ccc(Cl)cc5)c(-c5ccc(Cl)cc5)n4)CC3)CC2)c1 | 27.2% | 88.4% | 70.9% | 72.3% | 41.2% | 40.1% | 80.6% | 56.5%
16 | COc1cc(C(=O)c2cc3c(cc2C)OCO3)cc(OC)c1OC | 58.2% | 68.3% | -49% (active) | 25.6% | 13.6% | 15.9% | 10.1% | 16.5%

Row | SMILES | growth (T-47D breast) | growth (BT-549 breast) | growth (MDA-MB-435 melanoma) | growth (SW-620 colon) | growth (MCF7 breast) | growth (HCT-116 colon) | growth (HCC-2998 colon) | growth (KM12 colon)
17 | CCCCCc1c(C)[nH]c(/C=C2\N=C(c3ccc[nH]3)C=C2Oc2ccc(Cl)cc2)c1C | -38.1% [100 µM] (active) | 0.41% [100 µM] (active) | -71.7% [100 µM] (active) | -31.7% [100 µM] (active) | -68.5% [100 µM] (active) | -89.8% [100 µM] (active) | -17% [100 µM] (active) | -75.5% [100 µM] (active)
18 | CCOC(=O)Nc1cc(-c2ccc(C)c(NS(C)(=O)=O)c2)nn2c(C)nnc12 | 23.3% | 49.5% | 9.2% (active) | 30.2% | 13% | 15.6% | -58% (active) | 12.2%
19 | O=c1ccn(C2CC=C(CO)O2)c(=O)[nH]1 (configuration not stated) | 96.5% | 106% | 106% | 103% | 92% | 96% | 123% | 103%
20 | c1ccc(-c2oc(-c3ccccc3)c3ccccc23)cc1 | 101% | 96.5% | 107% | 109% | 122% | 108% | 107% | 105%
21 | CCOC(=O)c1sc(NC(=O)COc2cccc(/C=C3\CCc4cc(OC)ccc4C3=O)c2)nc1C | 84.8% | -23.3% (active) | 8.01% (active) | 36.4% | 18.9% | 46.5% | 32.3% | 34.7%
22 | O=C1/C(=C/c2cccc(Cl)c2)CCc2ccccc21 | 101% | 102% | 96.6% | 56.4% | 50.5% | 93% | 102% | 87.9%
23 | C=C1CCC2C3(C)COC(c4ccccc4)OC3CCC2(C)C1C/C=C1/C(=O)OCC1OC(C)=O (configuration not stated) | 71.1% | 103% | 88.6% | 41.4% | 24.9% | 24.9% | 107% | 84.4%
24 | Cc1sc2nc(NCCc3cccs3)[nH]c(=O)c2c1C | 74.6% | 74.7% | 84.2% | 96.4% | 87.3% | 71% | 101% | 92.6%
25 | O=C(O)CCNS(=O)(=O)c1ccc(-c2ccccc2)cc1 | 108% | 127% | 102% | 95.4% | 106% | 108% | 111% | 117%
26 | NC(=O)NC1(C(=O)O)CCCC1 | 93.6% | 111% | 107% | 109% | 98.9% | 115% | 108% | 107%
27 | c1ccc(-c2n(Cc3ccc4ccccc4c3)cc[n+]2Cc2ccc3ccccc3c2)cc1 | -0.722% (active) | -77.5% (active) | -73.2% (active) | -50.7% (active) | -65.8% (active) | -91.6% (active) | -59.9% (active) | -81.5% (active)
28 | COc1cc(-c2n[nH]nc2-c2ccccn2)cc(OC)c1OC | 87.2% | 117% | 106% | 106% | 96.2% | 104% | 105% | 102%
29 | CCCCCN1C(=O)CCC1=O | 95.5% | 103% | 102% | 111% | 98.4% | 105% | 103% | 94.5%
30 | CO[C@H]1/C=C/O[C@@]2(C)Oc3c(C)c(O)c4c(O)c(c(/C=N/N5C(C)CN(Cc6ccc(C#N)cc6)CC5C)c(O)c4c3C2=O)NC(=O)/C(C)=C\C=C\[C@H](C)[C@H](O)[C@@H](C)[C@@H](O)[C@@H](C)[C@H](OC(C)=O)[C@@H]1C (some centres not stated) | 18.1% | -0.569% (active) | 26.1% | 31.5% | 11.9% | 18.5% | 2.4% (active) | 15.8%
31 | Cn1cnc([N+](=O)[O-])c1Sc1nc(N)nc2nc[nH]c12 | 47.2% | 43.4% | 25% | 50.7% | 15.1% | 23% | 19.6% | 23.5%
